Assay results: PubChem BioAssay AID687016 (The Scripps Research Institute Molecular Screening Center, 2013)
The whole screen tested about 370,000 compounds, of which about 2,800 (0.76%) were called active. The full list was thinned out, with actives kept by preference. A number with no mark means an inactive call. Cut-off read from the data, not from the text of the source: active = inhibition above about 21%; inactive = the rest.

Each compound was assayed against E3 ubiquitin-protein ligase UHRF1 (Homo sapiens) (UniProt Q96T88) (assay: blockers of UHRF1 binding to methyl-oligo – biochemical, TR-FRET, human UHRF1, single concentration, counter-screen for MBD2 inhibitor project, primary screen (AID 687016;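 note: UHRF1 SRA domain binding a hemimethylated CpG hairpin DNA probe; 0% = median of test compound wells and 100% = reference inhibitor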)). Details: UHRF1 binding to methylated oligo, at 4.4 µM, active compounds read high.
Sequence of E3 ubiquitin-protein ligase UHRF1 (Homo sapiens) (Q96T88 whole entry, looked up, the tested form may be a part): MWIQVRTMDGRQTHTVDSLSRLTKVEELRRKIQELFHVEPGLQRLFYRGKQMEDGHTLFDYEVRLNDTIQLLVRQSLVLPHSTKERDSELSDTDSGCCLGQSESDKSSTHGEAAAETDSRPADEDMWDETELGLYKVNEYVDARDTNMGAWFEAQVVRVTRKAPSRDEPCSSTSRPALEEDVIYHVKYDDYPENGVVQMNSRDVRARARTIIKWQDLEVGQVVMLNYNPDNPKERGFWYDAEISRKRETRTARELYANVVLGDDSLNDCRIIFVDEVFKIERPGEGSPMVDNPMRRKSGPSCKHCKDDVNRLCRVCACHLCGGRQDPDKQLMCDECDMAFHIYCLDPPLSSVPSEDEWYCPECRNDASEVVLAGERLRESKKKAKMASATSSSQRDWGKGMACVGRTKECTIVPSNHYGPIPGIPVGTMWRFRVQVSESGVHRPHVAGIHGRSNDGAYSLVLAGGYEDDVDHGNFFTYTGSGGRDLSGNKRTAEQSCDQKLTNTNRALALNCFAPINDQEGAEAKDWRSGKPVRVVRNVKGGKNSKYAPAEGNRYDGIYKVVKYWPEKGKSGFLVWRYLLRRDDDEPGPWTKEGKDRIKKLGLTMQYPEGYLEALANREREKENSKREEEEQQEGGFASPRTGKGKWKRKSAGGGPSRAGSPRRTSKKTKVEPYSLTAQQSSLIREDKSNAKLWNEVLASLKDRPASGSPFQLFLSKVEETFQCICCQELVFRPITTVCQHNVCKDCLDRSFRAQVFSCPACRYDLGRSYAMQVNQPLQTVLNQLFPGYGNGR

| SMILES | inhibition |
| --- | --- |
| O=C1C2CCN(CC2)C1(CO)CO | 0.15% |
| Cc1cc(C=C2C(=O)NC(=O)NC2=O)c(C)n1-c1ccncc1 | -7.92% |
| CC(=O)Nc1ccccc1C(=O)OCC(=O)c1cccc2ccccc12 | 0.36% |
| S=C(NCCc1ccccc1)N1Cc2cc(N3CCOCC3)ccc2-n2nncc2C1 | -3.2% |
| COc1ccc(N2C(=O)/C(=C/c3ccco3)C(=O)NC2=S)cc1 | 68.7% (active) |
| CC(=CCOc1ccc2ccc(=O)oc2c1)C1=CC(=O)C(C)(C)O1 | 0.79% |
| CC(C)c1ccc(OCC(=O)N2CCCN(C)CC2)cc1 | -1.28% |
| Cc1ccccc1CCC[C@@H](CC1CCCCC1)CN(C)C(=O)Oc1ccccc1 | -0.75% |
| Cn1cc(C(=O)OCC(=O)N2CCCC2)c2ccccc21 | 73.7% (active) |
| CC(C)CN1CCN(Cc2ccccc2C(F)(F)F)CC1CCO (stereo not given) | -2.88% |
| CCOC(=O)[C@]12Cc3ccccc3[C@H]1N(C1CCCCC1)C(=O)c1cc(OC)ccc12 | -1.33% |
| CCOC(=O)C(O)(c1ccc(N=Cc2ccccc2O)c(C)c1)C(F)(F)F (stereo not given) | -1.83% |
| COP(=O)(Sc1ccccc1)C(Cc1ccccc1)NC(=O)OCc1ccccc1 (stereo not given) | -3.61% |
| O=C1NC(=O)N(Cc2ccco2)C(=O)/C1=C\c1ccc(-c2ccc(F)cc2)o1 | 81.8% (active) |
| O=c1c2ccccc2nc(-c2ccc(Cl)cc2Cl)n1-c1ccncc1 | -0.96% |
| CN(C)CCCN=Cc1c(O)n(Cc2ccco2)c(=O)[nH]c1=O | 0.23% |
| CO[C@H]([C@H](C)/C=C/N(C)C=O)[C@@H](C)C(=O)CC[C@H](C)[C@H](O)[C@H](C)[C@H]1OC(=O)/C=C/C(C)=C/[C@H](O)[C@H](OC)C[C@@H]2C=CC[C@@H](C[C@H](OC)[C@@]3(CO3)[C@@H](OC)C[C@@H](OC)[C@@H]1C)O2 | -2.95% |
| NC(=O)Cn1cc(C(=O)c2ccccc2F)c2ccccc21 | -1.97% |
| Cc1cc(/C=C2/C(=O)NC(=O)N(Cc3ccco3)C2=O)c(C)n1-c1ccc(C(=O)O)cc1 | 78.5% (active) |
| Cc1ccnc(-n2c(C)cc(/C=C3\C(=O)NC(=S)N(C)C3=O)c2C)c1 | 1.95% |
